Values joined by “and” are separate entries in the source; they are usually repeats but may differ in a detail not shown here. Equal values may be shown once. Inconclusive results are not listed. Some structures have more than one record in an assay (separate samples or runs), and their calls can disagree. Active and inactive are the calls of the source. Unless noted, calls come from the whole dose curve; as a rule, active = well fitted curve in either direction with a large enough effect (not every such curve was filed as active); inconclusive = small, poorly fitted or top-dose-only effect, or another doubt; inactive = flat fitted curve, though single readings scatter.
Experiments:
[1] = molecular target: Lysosomal acid glucosylceramidase (Homo sapiens) (UniProt P04062); test: Glucocerebrosidase-p2 (AID 348; in the data active = potency below about 10 µM; note: potency is the fitted concentration of half-maximal effect); conditions: purified GBA, blue fluorogenic substrate, 40 min
In short: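 Compounds titrated from 0.6 nM upwards against 0.2 nM enzyme in pH 5.9 citric acid/KH2PO4, taurocholate, tween-20; blue fluorogenic substrate 80 uM, 40 min room temperature, stopped and read Ex 365/Em 440 for AC50.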

[2] = AP1 Signaling Pathway (AID 357); conditions: ME-180 AP-1-bla reporter, EGF-induced, beta-lactamase ratio, 5 h; at 7.69 µM (top of the series) unless noted; note: % is set by controls: 0 for no effect and ±100 for the full control effect
In short: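 ME-180 cells with beta-lactamase reporter under AP-1 response element, stimulated with EC50 EGF; compounds tested in titration series, 5 h at 37 °C. CCF4 substrate added 2.5 h at room temperature; 460/530 nm emission ratio gave %activity and AC50.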

[3] = NFAT Signaling Pathway (AID 444); conditions: Jurkat NFAT-bla M1, carbachol, beta-lactamase ratio, 5 h;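 note: carbachol stimulus at about its EC50 of 1 µM final; % is set by controls: 0 for no effect and ±100 for the full control effect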
In short: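 Jurkat cells with NFAT-driven β-lactamase reporter and co-expressed M1 receptor, stimulated with carbachol (final 1 uM, ~EC50), compound titration, 5 h at 37 °C. CCF4 loaded 1 h at RT; 460/530 nm ratio gave %activity and AC50.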

[4] = Stat Signaling Pathway (AID 446); conditions: ME-180 SIE beta-lactamase reporter, IL-6 stimulated, 5 h;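 note: ME-180 cervical cancer cells given 40 pM IL-6 alongside compound; SIE-controlled beta-lactamase reporter measured as 460/530 nm FRET emission ratio; % is set by controls: 0 for no effect and ±100 for the full control effect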
In short: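 ME-180 SIE-bla cells; overnight plating; cpd + IL-6 40 pM, 5 h, 37 C; LiveBLAzer 2.5 h RT; 460/530 nm emission ratio. Normalized to 300 pM IL-6 and 125 nM JAK inhibitor controls.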

[5] = molecular target: Glucocorticoid receptor (Homo sapiens) (UniProt P04150); test: GR-GFP Redistribution (AID 450;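 active = compounds whose dose series gives a full or clear partial fitted curve of increased nuclear translocation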; note: potency is the fitted concentration of half-maximal effect); conditions: U2OS GR-GFP nuclear translocation, laser cytometry, 2 h
[6] = molecular target: Glucocorticoid receptor (Homo sapiens) (UniProt P04150); test: GR-EFC Redistribution (AID 451; calls by dose curve; note: potency is the fitted concentration of half-maximal effect); conditions: CHO-K1 GR-EFC translocation, beta-gal luminescence, 2 h
In short: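 CHO-K1 cells expressing nuclear EA and GR-ED fragments of b-gal; compounds titrated up to 46 uM final, 2 h at 37 C. GR nuclear translocation read as complemented b-gal luminescence after 1 h RT detection.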

[7] = molecular target: Mitogen-activated protein kinase 10 (Mus musculus) (UniProt Q61831); test: JNK3 AlphaScreen Assay (AID 530); conditions: JNK3 lysate, c-Jun phosphorylation; series mostly up to 57.1 µM;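 note: kinase came from lysate of stimulated human HepG2 cells; signal reports phosphorylation of biotinylated GST-cJun 1-79 at Ser73 with 10 µM ATP; % is set by controls: 0 for no effect and ±100 for the full control effect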
In short: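 Pre-activated (IL-1β/TNFα) JNK3 in HepG2 lysates phosphorylates biotin-GST-cJun(1-79), 10 uM ATP; anti-phospho-cJun(Ser73) AlphaScreen read at room temperature, pH 7.6 Tris buffer. Compounds pre-incubated 15 min as titrations.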

[8] = Confirmation and Secondary Assay for Modulators of Hemoglobin Beta Chain Splicing at IVS2 654 locus (AID 910; active = well fitted curve in the direction sought with a large enough effect; an effect the other way counts as inactive or inconclusive;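 note: HeLa cells stably carrying EGFP split by mutant beta-globin IVS2-654 intron; % of control where 0% means no effect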); conditions: HeLa EGFP-654 splicing reporter, GFP fluorescence, 48 h; series mostly up to 38.3 µM
In short: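 HeLa cells stably expressing EGFP interrupted by β-globin IVS2-654 intron, seeded overnight in Opti-MEM/2% FCS, then treated 2 days at 37 °C. Restored splicing read as total peak GFP intensity per well by laser scanning cytometry (488 nm excitation, 500–520 nm emission); 500 nM antisense PNA as control.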

[9] = Confirmation and Secondary Assay for Modulators of Hemoglobin Beta Chain Splicing at IVS2 705 locus (AID 930; active = well fitted curve in the direction sought with a large enough effect; an effect the other way counts as inactive or inconclusive;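 note: HeLa cells stably expressing the EGFP-705 splicing reporter; GFP fluorescence per well restored by corrected splicing of the IVS2-705 intron in EGFP; % of control where 0% means no effect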); conditions: HeLa EGFP-705 splicing reporter, GFP fluorescence, 48 h; series mostly up to 38.3 µM
In short: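 HeLa cells stably carrying EGFP interrupted by mutant beta-globin intron 2 (IVS2-705) treated 2 days at 37C with compound; 500 nM antisense PNA as control. Correct splicing read as total peak GFP intensity per well by laser-scanning cytometry.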

[10] = qHTS Assay for Lipid Storage Modulators (AID 1519; calls by dose curve); conditions: Drosophila S3 cells, BODIPY lipid droplet/cell ratio, laser cytometry, cells loaded with oleic acid
In short: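 Cells seeded at 5,000 per well were treated with compounds over a concentration series and loaded with oleic acid (400 uM, as added). Lipid droplet fluorescence (488 nm excitation, 500-530 nm channel) was read by laser-scanning cytometry and normalized to 20 uM Triacsin C.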

[11] = molecular target: 3',5'-cyclic-AMP phosphodiesterase 4B (Homo sapiens) (UniProt Q07343); test: qHTS Assay for Inhibitors of PDE-IV (AID 607; active = well fitted activation curve with a large enough effect in the main read-out, with a control signal flat, not every such curve was filed as active; note: % of control where 0% means no effect); conditions: HEK293 ACTOne CNG channel cells, membrane potential fluorescence; series mostly up to 22.9 µM
In short: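 ACTOne HEK293 cells carry a modified cAMP-gated CNG channel and express endogenous PDE4; plated 1000 cells/well, compounds up to 22.9 uM final. Membrane-potential dye fluorescence (ex 535/em 590) was read; parental cells received 10 uM forskolin + 100 uM RO 20-1724.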

[12] = molecular target: Cytochrome P450 1A2 (Homo sapiens) (UniProt P05177); test: p450-cyp1a2 (AID 410; calls by dose curve; note: potency is the fitted concentration of half-maximal effect;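 for activity change, negative = inhibition: -100% = full effect of reference inhibitor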); conditions: recombinant CYP1A2, luciferin-ME demethylation, luminescence; series mostly up to 57 µM
In short: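 20nM CYP1A2 with 100uM Luciferin-ME (at Km) in 100mM KPO4; compound preincubated 10 min, NADPH regeneration added, 60 min at room temperature. Luciferin quantified by luminescence after detection reagent; normalized to 57 uM furafylline.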

[13] = molecular target: Cytochrome P450 2C9 (Homo sapiens) (UniProt P11712); test: qHTS Assay for Inhibitors and Substrates of Cytochrome P450 2C9 (AID 883; active = well fitted curve in the direction sought with a large enough effect; an effect the other way counts as inactive or inconclusive; note: % is set by controls: 0 for no effect and ±100 for the full control effect; nearly all actives have a fitted effect of over 60% in size); conditions: recombinant CYP2C9, luciferin-H luminescence, 60 min; series mostly up to 57.1 µM
In short: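 Signal: luciferase luminescence reporting luciferin produced by CYP2C9. Conditions: 10nM enzyme, Luciferin-H 100uM at KM, 25mM KPO4, 37C, 60 min NADPH-driven reaction. Reference: 57uM sulphaphenazole as 100% inhibition.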

[14] = molecular target: Cytochrome P450 3A4 (Homo sapiens) (UniProt P08684); test: qHTS Assay for Inhibitors and Substrates of Cytochrome P450 3A4 (AID 884; active = well fitted curve in the direction sought with a large enough effect; an effect the other way counts as inactive or inconclusive; note: potency is the fitted concentration of half-maximal effect; nearly all actives have a fitted effect of over 50% in size); conditions: recombinant CYP3A4, Luciferin-PPXE luminescence; series mostly up to 57.1 µM
In short: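 20 nM human CYP3A4 with 25 uM Luciferin-PPXE (at KM) in 200 mM KPO4, preincubated 10 min with compound; NADPH regeneration started a 60 min RT reaction. Luciferin detected by luminescence, normalized to 57 uM ketoconazole as full inhibition.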

[15] = molecular target: Cytochrome P450 3A4 (Homo sapiens) (UniProt P08684); test: qHTS Assay for Activators of Cytochrome P450 3A4 (AID 885; active = well fitted curve in the direction sought with a large enough effect; an effect the other way counts as inactive or inconclusive; note: nearly all actives have a fitted effect of over 65% in size); conditions: recombinant CYP3A4, Luciferin-PPXE luminescence, 60 min; series mostly up to 57.1 µM
In short: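 20nM CYP3A4 + 25uM Luciferin-PPXE (=KM), 200mM KPO4; cpd 10 min RT; NADPH regen, 60 min RT; stop w/ detection buffer, 20 min; luminescence. Normalized to 57 uM ketoconazole.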

[16] = molecular target: Ubiquitin carboxyl-terminal hydrolase 1 (Homo sapiens) (UniProt O94782); test: Inhibitors of USP1/UAF1: Pilot qHTS (AID 504865; active = well fitted curve in the direction sought with a large enough effect; an effect the other way counts as inactive or inconclusive;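 note: rhodamine fluorescence freed from ubiquitin-rhodamine substrate followed over time; top concentration of the series differs between compounds; % is set by controls: 0 for no effect and ±100 for the full control effect; nearly all actives have a fitted effect of over 35% in size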); conditions: purified USP1/UAF1, Ub-rhodamine cleavage fluorescence; series mostly up to 54.9 µM
In short: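 USP1/UAF1 complex at 1 nM preincubated 15 min at room temperature with compound, then Ub-Rho substrate added at 150 nM final. Fluorescence (480/540 nm) read kinetically in 50 mM HEPES pH 7.8, 0.5 mM EDTA, 1 mM TCEP, 0.1 mg/ml BSA, 0.01% Tween-20.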

[17] = molecular target: Cytochrome P450 2D6 (Homo sapiens) (UniProt P10635); test: qHTS Assay for Inhibitors and Substrates of Cytochrome P450 2D6 (AID 891; active = well fitted curve in the direction sought with a large enough effect; an effect the other way counts as inactive or inconclusive; note: potency is the fitted concentration of half-maximal effect; nearly all actives have a fitted effect of over 60% in size); conditions: recombinant CYP2D6, luciferin-ME EGE luminescence; series mostly up to 57.1 µM
In short: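 Human CYP2D6 (5 nM) with 30 uM Luciferin-ME EGE (at Km) in 100 mM KPO4, compound preincubated 10 min, then NADPH regeneration system for 60 min at room temperature. Luciferin read by luminescence; normalized to 1.43 uM quinidine.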

[18] = molecular target: Cytochrome P450 2C19 (Homo sapiens) (UniProt P33261); test: qHTS Assay for Inhibitors and Substrates of Cytochrome P450 2C19 (AID 899; active = well fitted curve in the direction sought with a large enough effect; an effect the other way counts as inactive or inconclusive; note: potency is the fitted concentration of half-maximal effect; nearly all actives have a fitted effect of over 60% in size); conditions: recombinant CYP2C19, luciferin-H EGE luminescence; series mostly up to 57.1 µM
In short: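 Signal comes from luciferase acting on luciferin released by CYP2C19-mediated hydroxylation of Luciferin-H EGE, 10uM (KM). Assay mix: 5nM enzyme, 50mM KPO4; 60 min at 37C with NADPH regeneration. Data normalized against 57uM ketoconazole.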

[19] = qHTS profiling for inhibitors of Plasmodium falciparum proliferation (AID 504749; active = well fitted curve in the direction sought with a large enough effect; an effect the other way counts as inactive or inconclusive;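 note: 0% = DMSO vehicle and full inhibition = artemisinin control; nearly all actives have a fitted effect of over 60% in size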); conditions: P. falciparum in erythrocytes, SYBR Green DNA, 72 h, at 12.8 µM (top of the series)
In short: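 P. falciparum-infected erythrocytes (0.3% parasitemia, 2.5% hematocrit) incubated with compound 72 h at 37 C, 5% CO2. Parasite DNA detected by SYBR Green after lysis, overnight at room temperature; normalised to 0.29 uM artemisinin and DMSO.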

[20] = at 7.69 µM (top of the series) unless noted
[21] = measured here: cell count channel max response
[22] = measured here: lipid channel max response

Sequence of Ubiquitin carboxyl-terminal hydrolase 1 (Homo sapiens) (O94782 whole entry, looked up): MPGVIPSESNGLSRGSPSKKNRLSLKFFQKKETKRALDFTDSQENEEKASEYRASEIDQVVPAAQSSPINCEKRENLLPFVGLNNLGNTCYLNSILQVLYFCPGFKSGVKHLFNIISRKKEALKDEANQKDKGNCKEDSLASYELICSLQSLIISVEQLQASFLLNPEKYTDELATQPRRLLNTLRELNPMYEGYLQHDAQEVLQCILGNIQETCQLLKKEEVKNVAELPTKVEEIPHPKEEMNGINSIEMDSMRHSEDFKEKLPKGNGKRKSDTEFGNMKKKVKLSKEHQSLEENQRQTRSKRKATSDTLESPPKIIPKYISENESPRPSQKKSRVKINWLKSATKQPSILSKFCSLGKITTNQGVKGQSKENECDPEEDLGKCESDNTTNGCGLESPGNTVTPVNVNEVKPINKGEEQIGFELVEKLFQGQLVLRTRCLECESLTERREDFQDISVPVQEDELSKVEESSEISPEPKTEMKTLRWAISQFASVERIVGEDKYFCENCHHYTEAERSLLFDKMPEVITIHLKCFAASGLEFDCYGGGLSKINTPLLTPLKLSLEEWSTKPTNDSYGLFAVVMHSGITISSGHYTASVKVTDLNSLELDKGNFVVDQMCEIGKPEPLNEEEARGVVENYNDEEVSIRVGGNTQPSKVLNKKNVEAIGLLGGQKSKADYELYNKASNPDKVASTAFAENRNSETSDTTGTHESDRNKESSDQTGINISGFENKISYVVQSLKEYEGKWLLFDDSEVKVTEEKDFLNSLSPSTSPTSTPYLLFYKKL
Sequence of Cytochrome P450 2D6 (Homo sapiens) (P10635 whole entry, looked up): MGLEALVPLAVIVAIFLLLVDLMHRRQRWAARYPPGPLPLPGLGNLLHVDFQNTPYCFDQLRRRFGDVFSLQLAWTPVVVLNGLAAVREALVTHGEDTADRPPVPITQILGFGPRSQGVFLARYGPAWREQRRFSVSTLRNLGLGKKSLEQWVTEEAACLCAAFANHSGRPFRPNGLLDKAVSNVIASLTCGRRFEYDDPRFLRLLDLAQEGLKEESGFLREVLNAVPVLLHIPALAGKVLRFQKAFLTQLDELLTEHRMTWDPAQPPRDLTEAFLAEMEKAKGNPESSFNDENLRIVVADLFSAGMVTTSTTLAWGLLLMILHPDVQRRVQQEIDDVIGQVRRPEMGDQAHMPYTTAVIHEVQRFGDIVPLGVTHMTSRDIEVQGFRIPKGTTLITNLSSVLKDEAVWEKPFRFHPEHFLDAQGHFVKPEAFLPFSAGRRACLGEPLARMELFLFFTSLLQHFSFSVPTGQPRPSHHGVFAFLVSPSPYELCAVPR
Sequence of Glucocorticoid receptor (Homo sapiens) (P04150 whole entry, looked up, the tested form may be a part): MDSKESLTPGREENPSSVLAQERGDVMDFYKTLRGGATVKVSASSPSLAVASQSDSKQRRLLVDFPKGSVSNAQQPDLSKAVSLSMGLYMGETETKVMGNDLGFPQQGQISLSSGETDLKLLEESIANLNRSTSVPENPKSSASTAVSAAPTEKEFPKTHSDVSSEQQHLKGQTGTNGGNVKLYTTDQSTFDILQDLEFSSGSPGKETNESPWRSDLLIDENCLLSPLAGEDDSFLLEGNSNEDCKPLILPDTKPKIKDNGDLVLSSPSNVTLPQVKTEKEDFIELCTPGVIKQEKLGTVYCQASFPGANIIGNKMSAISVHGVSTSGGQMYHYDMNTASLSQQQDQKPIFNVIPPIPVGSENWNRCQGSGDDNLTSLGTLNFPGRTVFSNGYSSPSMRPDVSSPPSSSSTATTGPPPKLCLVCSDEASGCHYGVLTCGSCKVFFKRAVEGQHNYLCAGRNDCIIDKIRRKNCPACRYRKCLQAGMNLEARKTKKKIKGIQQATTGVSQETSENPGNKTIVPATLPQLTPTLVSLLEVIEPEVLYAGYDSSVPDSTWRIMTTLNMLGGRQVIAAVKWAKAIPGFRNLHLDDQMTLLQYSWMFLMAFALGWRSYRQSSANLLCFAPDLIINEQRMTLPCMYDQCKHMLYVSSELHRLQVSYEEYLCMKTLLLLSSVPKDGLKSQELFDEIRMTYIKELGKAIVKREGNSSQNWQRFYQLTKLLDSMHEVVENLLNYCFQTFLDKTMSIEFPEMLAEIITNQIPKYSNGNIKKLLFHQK
Sequence of Cytochrome P450 3A4 (Homo sapiens) (P08684 whole entry, looked up): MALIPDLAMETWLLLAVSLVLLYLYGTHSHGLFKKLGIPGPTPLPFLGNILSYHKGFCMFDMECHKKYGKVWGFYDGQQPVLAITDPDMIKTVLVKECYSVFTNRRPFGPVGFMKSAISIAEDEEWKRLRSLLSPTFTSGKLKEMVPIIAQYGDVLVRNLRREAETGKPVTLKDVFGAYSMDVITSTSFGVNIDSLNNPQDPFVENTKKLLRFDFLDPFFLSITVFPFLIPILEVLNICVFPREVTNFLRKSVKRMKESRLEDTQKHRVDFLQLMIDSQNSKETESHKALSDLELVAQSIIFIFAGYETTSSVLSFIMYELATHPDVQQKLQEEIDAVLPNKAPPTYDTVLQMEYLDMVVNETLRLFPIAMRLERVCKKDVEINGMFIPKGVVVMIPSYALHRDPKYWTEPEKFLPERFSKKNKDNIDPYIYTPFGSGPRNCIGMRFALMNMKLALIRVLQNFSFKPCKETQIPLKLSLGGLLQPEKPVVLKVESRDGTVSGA
Sequence of Lysosomal acid glucosylceramidase (Homo sapiens) (P04062 whole entry, looked up): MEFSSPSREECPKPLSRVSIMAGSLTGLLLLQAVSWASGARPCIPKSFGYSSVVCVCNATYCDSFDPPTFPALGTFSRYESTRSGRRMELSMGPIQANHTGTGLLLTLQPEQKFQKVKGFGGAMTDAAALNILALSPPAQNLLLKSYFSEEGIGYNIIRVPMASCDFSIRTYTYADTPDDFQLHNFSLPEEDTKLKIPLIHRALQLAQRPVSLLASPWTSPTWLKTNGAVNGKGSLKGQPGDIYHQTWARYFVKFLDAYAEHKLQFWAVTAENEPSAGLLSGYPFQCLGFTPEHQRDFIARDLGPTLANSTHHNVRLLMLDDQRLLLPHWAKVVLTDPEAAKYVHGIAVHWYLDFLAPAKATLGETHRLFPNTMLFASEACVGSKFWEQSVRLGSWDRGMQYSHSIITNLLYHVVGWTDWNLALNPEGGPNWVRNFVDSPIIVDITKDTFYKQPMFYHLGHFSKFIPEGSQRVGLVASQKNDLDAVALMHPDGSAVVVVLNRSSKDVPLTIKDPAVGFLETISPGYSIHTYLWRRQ
Sequence of 3',5'-cyclic-AMP phosphodiesterase 4B (Homo sapiens) (Q07343 whole entry, looked up): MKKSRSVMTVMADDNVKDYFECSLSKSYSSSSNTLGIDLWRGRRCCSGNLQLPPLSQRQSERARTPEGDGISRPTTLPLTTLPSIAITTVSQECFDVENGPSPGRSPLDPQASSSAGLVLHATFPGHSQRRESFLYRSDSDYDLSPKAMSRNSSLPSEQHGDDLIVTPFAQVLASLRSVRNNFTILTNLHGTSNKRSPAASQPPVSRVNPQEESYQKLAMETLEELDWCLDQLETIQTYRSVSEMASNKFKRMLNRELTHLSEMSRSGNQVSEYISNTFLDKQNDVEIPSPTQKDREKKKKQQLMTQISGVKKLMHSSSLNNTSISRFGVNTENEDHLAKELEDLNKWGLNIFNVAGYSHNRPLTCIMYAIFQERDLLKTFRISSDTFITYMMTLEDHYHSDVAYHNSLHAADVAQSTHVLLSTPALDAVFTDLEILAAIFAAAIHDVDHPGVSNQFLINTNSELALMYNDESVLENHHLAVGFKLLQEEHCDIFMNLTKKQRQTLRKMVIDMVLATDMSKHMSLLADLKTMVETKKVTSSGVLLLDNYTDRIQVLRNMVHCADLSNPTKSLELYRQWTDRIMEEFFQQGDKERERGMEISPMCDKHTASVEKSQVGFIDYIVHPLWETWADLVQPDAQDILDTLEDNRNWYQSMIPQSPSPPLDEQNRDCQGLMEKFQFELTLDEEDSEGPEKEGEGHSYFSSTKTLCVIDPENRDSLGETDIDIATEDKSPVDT
Sequence of Cytochrome P450 1A2 (Homo sapiens) (P05177 whole entry, looked up): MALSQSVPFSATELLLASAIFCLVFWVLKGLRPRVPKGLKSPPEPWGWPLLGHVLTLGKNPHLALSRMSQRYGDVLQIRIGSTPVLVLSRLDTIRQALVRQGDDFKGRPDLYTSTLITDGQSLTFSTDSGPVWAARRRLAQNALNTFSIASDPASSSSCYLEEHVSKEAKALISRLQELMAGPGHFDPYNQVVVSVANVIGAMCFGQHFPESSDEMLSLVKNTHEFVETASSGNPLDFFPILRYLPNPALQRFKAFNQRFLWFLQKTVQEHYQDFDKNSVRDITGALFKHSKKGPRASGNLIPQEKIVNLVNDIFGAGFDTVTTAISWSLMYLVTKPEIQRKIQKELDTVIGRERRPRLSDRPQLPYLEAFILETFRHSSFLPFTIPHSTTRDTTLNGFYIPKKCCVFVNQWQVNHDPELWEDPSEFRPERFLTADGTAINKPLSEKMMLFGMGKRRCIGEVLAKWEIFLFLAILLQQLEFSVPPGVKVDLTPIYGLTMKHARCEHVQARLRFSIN
Sequence of Cytochrome P450 2C19 (Homo sapiens) (P33261 whole entry, looked up): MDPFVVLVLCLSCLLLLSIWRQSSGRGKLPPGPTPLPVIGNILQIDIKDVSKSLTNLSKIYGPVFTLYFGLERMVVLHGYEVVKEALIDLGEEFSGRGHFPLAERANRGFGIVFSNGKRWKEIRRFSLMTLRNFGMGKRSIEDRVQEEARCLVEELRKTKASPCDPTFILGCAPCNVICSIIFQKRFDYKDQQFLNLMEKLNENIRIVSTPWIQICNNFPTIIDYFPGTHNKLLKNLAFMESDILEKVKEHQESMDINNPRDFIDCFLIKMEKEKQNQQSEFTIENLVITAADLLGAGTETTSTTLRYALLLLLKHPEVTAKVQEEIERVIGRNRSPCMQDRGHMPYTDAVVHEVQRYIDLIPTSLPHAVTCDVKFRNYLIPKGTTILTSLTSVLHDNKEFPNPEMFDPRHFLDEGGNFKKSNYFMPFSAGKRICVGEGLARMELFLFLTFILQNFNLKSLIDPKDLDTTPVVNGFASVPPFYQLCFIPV

c1ccc2c(N3CCNCC3)nc(-c3ccoc3)nc2c1
17.6%: max response [10, 22]
inactive: Potency [1] > 11.4 µM | activity change, negative = inhibition [2] 0.826% | activity change, negative = inhibition [3, 20] -11.1% | activity, negative = inhibition [4, 20] 28% | Potency [5] > 46 µM | Potency [6] > 46 µM | Potency [7] | Potency [8] | outcome [9] | activity change, negative = inhibition ([10]; at 57.5 µM (top of the series)) 8.78%
9.44%: max response [10, 21]

O=C(c1ccncc1)N1CCC[C@@]2(CCN(c3cccc(-c4ccccc4)c3)C2)C1
8.47%: max response [10, 21]
inactive: Potency [1] > 11.4 µM | activity change, negative = inhibition [2] -13.8% | activity change, negative = inhibition [3, 20] -1.5% | activity, negative = inhibition [4, 20] -6.3% | Potency [6] > 46 µM | Potency [11] | activity change, negative = inhibition ([10]; at 57.5 µM (top of the series)) 1.7%
13%: max response [10, 22]

O=S(=O)(c1ccccc1)N1CCC2(CCN(c3ccncc3)CC2)CC1
inactive: Potency [1] > 11.4 µM | activity change, negative = inhibition [2] 2.08% | activity, negative = inhibition [4, 20] 1.98% | Potency [6] > 46 µM | Potency [7] | Potency [11] | activity change, negative = inhibition ([10]; at 57.5 µM (top of the series)) 3.52%
17%: max response [10, 22]
9.97%: max response [10, 21]

Cc1cccc(CNc2cc(-c3cccc(NS(C)(=O)=O)c3)ncn2)c1
-3.18%: max response [10, 21]
-3.48%: max response [10, 22]
active: Potency [12] 10 µM | Potency [14] 2 µM
inactive: Potency [1] > 11.4 µM | activity change, negative = inhibition [3, 20] 20% | activity, negative = inhibition [4, 20] -17.8% | Potency [5] > 46 µM | Potency [6] > 46 µM | Potency [7] | Potency [11] | activity change, negative = inhibition [13] 33.9% [at 2.29 µM] | Potency [15] | Potency [8] | outcome [9] | activity change, negative = inhibition ([10]; at 57.5 µM (top of the series)) -2.47% | Potency [16]

CC[C@@]12CCCN3CCc4c(n(c5ccccc45)C(=O)C1)[C@H]32
-16.7%: max response [10, 21]
active: Potency [12] 10 µM | Potency [17] 20 nM and 63.1 nM and 251 nM | Potency [18] 7.94 µM
inactive: Potency [1] > 11.4 µM | activity change, negative = inhibition [12] -9.8% [at 2.29 µM] | activity change, negative = inhibition ([3]; at 7.69 µM (top of the series)) -5.89% | activity change, negative = inhibition ([3]; at 17.2 µM (top of the series)) -3.8% | activity, negative = inhibition ([4]; at 7.69 µM (top of the series)) 8.55% | activity, negative = inhibition ([4]; at 17.2 µM (top of the series)) 14.6% | Potency [7] | Potency [11] | Potency [15] | activity change, negative = inhibition ([10]; at 25.7 µM (top of the series)) -0.21% | Potency [16] | activity, negative = inhibition ([19]; parasite line A) 14.8% | activity, negative = inhibition ([19]; parasite line B) -2.22%
-14%: max response [10, 22]

COc1cccc(-c2nc(N3CCNCC3)c3ccccc3n2)c1
-17.6%: max response [10, 21]
inactive: Potency [1] > 11.4 µM | activity change, negative = inhibition [2] 21.6% | activity change, negative = inhibition [3, 20] -0.232% | activity, negative = inhibition [4, 20] -3.15% | Potency [5] > 46 µM | Potency [6] > 46 µM | Potency [7] | Potency [11] | Potency [8] | outcome [9] | activity change, negative = inhibition ([10]; at 57.5 µM (top of the series)) 5.82% | Potency [16]
-11.1%: max response [10, 22]

O=C(Oc1ccccc1)N1CCC2(CCCN(c3ccncc3)C2)CC1
inactive: Potency [1] > 11.4 µM | activity change, negative = inhibition [2] 14.2% | activity, negative = inhibition [4, 20] 18.8% | Potency [6] > 46 µM | Potency [7] | Potency [11] | activity change, negative = inhibition ([10]; at 57.5 µM (top of the series)) 4.64%
active: activity change, negative = inhibition [3, 20] -80.6%
10.6%: max response [10, 22]
1.04%: max response [10, 21]
